Hit rate of the full screen: of about 360,000 compounds, about 1,600 (0.44%) were called active. Shown is part of a subset that was picked to be rich in actives. Unmarked numbers belong to inactive results.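 The calls were made as follows: active = inhibition above the screen-wide average plus 3 SD (cut at about 13% in these data); inactive = the rest.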
These molecules were tested against Galanin receptor type 3 (Homo sapiens) (UniProt O60755) (assay: blockers of human galanin receptor 3 – cell-based, fluorescence readout, primary screen (AID 651719;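 also: forskolin and galanin both at EC90 stimulate the cells; cAMP rise reported by CNG channel membrane potential dye signal; 0% = forskolin plus galanin with DMSO and 100% = forskolin alone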)). Conditions: HEK293 GalR3-CNG cAMP membrane potential fluorescence; at 3 µM; hits give high values; galR3 body fused to GalR1 C-terminus.
Chain of Galanin receptor type 3 (Homo sapiens) (O60755 1-299 limits assumed): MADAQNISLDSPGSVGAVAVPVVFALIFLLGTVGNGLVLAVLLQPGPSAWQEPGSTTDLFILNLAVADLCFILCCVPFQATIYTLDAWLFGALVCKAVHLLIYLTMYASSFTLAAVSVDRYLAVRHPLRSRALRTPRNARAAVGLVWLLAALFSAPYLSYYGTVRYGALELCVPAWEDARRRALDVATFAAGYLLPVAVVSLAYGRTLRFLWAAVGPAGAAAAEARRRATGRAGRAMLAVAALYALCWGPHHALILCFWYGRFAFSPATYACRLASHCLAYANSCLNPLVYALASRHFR

SMILES | inhibition
COC(=O)CNC(=O)c1ccccc1[N+](=O)[O-] | -2.07%
COc1ccc(N2CCN(C(=O)c3ccccc3NC(=O)C3=C(C)OCCS3)CC2)cc1 | -6.97%
O=C(CSc1nnc(-c2ccco2)n1CC1CCCO1)c1ccccc1 (configuration not stated) | -2.73%
CCCOc1ccc(Cc2c(O)nc(SC)[nH]c2=O)cc1C | -4.3%
CC(C)c1c(C(=O)N/N=C/c2ccccc2C(=O)O)nnn1-c1nonc1N | -9.07%
Nc1ncnc2c1ncn2C1OC(CO)CC1O (configuration not stated) | 53.3% (active)
O=C(NCC(=O)N(c1ccccc1)C(C(=O)NCC1CCCO1)c1ccccc1)c1cccs1 (configuration not stated) | 0.38%
CN(NC(=O)c1ccccc1F)c1nc(C(F)(F)F)nc2ccccc12 | 0.05%
COC(=O)c1cc2c(c3c4cc(F)ccc4n(S(=O)(=O)c4ccccc4)c13)C(=O)N(Cc1ccccc1OC)C2 | -5.48%
C=CC1=CCN(S(=O)(=O)C(C)(C)C)[C@@H]1CCO | -6.58%
Cc1cc2c(nc1C)CCCN2C | -4.98%
CCOc1ccc(C(C)=O)cc1COC(=O)c1cnc(Cl)c(Cl)c1 | 13.8% (active)
CC(=O)N1CCCc2cc(S(=O)(=O)N3CCCC(C(=O)N4CCN(c5cccc(Cl)c5)CC4)C3)ccc21 (configuration not stated) | 77.3% (active)
Cc1nc(N)sc1N=Nc1c(C)n(C)n(-c2ccccc2)c1=O | -1.11%
CC1(C)Cc2c(cnn2-c2cccc(F)c2)C(NC(=O)c2cc[n+]([O-])cc2)C1 (configuration not stated) | -2.25%
COc1cccc(CNC(=O)[C@H]2CCCN2C(=O)[C@H]2CCCN2C(=O)C2CCCCC2)c1 | -6.3%
CCCCCCCCN1C(=O)[C@@H](CC(=O)NCc2ccc(C)o2)C[C@@]2(C(=O)OC)C1=C[C@H](C(C)(C)C)O[C@@H]2C | -4.99%
COCCN1Cc2cccc(C(=O)Nc3ccccc3OC)c2C1=O | 41.5% (active)
CCOc1ccc(C(=O)Nc2ccc(CN3CCOCC3)cc2)cc1Cl | -8.84%
CC1(C(=O)NS(=O)(=O)c2ccccc2)CCN1C(=O)Cc1ccc(-c2ccccc2)cc1 (configuration not stated) | 0.25%
Cc1cccc(N2CCN(C(c3ccccc3)c3nnnn3CC3CCCO3)CC2)c1C (configuration not stated) | -2.6%
COc1cccc(NC(=O)N(C)C[C@@H]2OCc3cn(nn3)CCCC(=O)N([C@@H](C)CO)C[C@H]2C)c1 | -0.11%

SMILES | inhibition
Cc1cccc(NC(=O)c2ccc(S(=O)(=O)N(C)c3ccccc3)cc2)n1 | -6.82%
O=C(O)Cn1cnc2c(NCc3ccccc3)ncnc21 | -5.71%
Cc1[nH]nc2c1C(c1ccc(Br)cc1)NC2=O (configuration not stated) | -4.49%
COc1ccc(C2OCC3(CO2)SC(=O)NC3=O)cc1OC (configuration not stated) | -2.1%
Cc1ccc(C)c(NC(=O)COC(=O)c2nn(C)c(=O)c3ccccc23)c1 | -2.16%
COc1ccc(OC)c(NC(=O)CSc2nc(-c3ccccc3)cc(=O)[nH]2)c1 | -1.18%
CCOC(=O)C1CSCCS(=O)(=O)N1Cc1ccc(Cl)cc1 (configuration not stated) | -4.45%
Cn1c(N)c(C(=O)COC(=O)c2cnc(Cl)c(Cl)c2)c(=O)n(C)c1=O | 18.3% (active)
COC(=O)[C@H](CC(C)C)NS(=O)(=O)c1c(F)cccc1F | -4.91%
CCOC(=O)c1c(NC(=O)CSc2nccc(=O)[nH]2)sc(C)c1C | 14.3% (active)
NC(=O)c1ncn([C@@H]2O[C@H](C(=O)O)[C@@H](O)[C@H]2O)n1 | -7.36%
Cc1ccc(C)c(CN2CCC(CNC(=O)C3CCCN(c4ncnc5c4nc4n5CCCCC4)C3)CC2)c1 (configuration not stated) | -1.9%
C[C@H](O)[C@@H]1CN2CCc3ccc(-c4ccc5c(c4)OCO5)cc3[C@@H]2C[C@@H]1N(C)C(=O)C1CCCCC1 | -7.4%
CC(C)[C@@H](C(=O)OCC(=O)c1ccc2c(c1)NC(=O)CO2)N1C(=O)c2ccccc2C1=O | 42.5% (active)
CSc1ccc(Oc2cccc3c2S(=O)(=O)N([C@H](C)c2ccccc2)C[C@@H](COCc2ccccc2)O3)cc1C | -3.93%
COc1ccccc1CCn1cnc(-c2ccccc2)c1C(C)C | -9.98%
CCCn1nc(C(=O)Nc2ccc3nc(C)sc3c2)c2ccccc2c1=O | -5.64%
Cc1ccccc1C(=O)N[C@H](C(=O)N1CCC[C@H]1C(=O)NCc1ccccc1)C(C)C | -4.85%
O=C(NCc1ccccc1)[C@@H]1CCCN1C(=O)[C@@H](NS(=O)(=O)c1ccc(F)cc1F)C1CCCCC1 | -7.14%
CSc1nc(N)c(C#N)c(-c2ccccc2Cl)c1C#N | 13.6% (active)
COc1ccccc1-c1ccc([C@@H]2C[C@H]3[C@H](CON3C)CN2S(=O)(=O)c2cc(Cl)cc(Cl)c2)cc1 | -6.77%
COCc1[nH]nc2c1C(c1ccccc1)N(c1ccccc1)C2=O (configuration not stated) | -6.8%

SMILES | inhibition
CSc1nc2c(c(=O)[nH]1)C(c1cccc(Cl)c1Cl)CC(=O)N2 (configuration not stated) | 12.2%
O=C(Nc1ccccc1C(=O)N1CCOCC1)c1ccc(CSc2ccccc2)cc1 | -0.11%
C[C@H]1CN([C@@H](C)CO)C(=O)CCCn2nncc2CO[C@@H]1CN(C)C(=O)Nc1ccc(N2CCN(C)CC2)cc1 | -5.34%
CCOC(=O)c1c(NC(=O)CSc2nnc(CNc3ccc(C)cc3C)o2)sc(C)c1C | -5.1%
COc1ccc(C2=CN(Cc3ccccc3)C(c3ccc(OC)cc3)CC2=O)cc1 (configuration not stated) | -4.04%
C=CCN=C1NC(c2ccccc2)C(C(=O)OC)=C(C)N1Cc1ccc(C(F)(F)F)cc1 (configuration not stated) | -6.78%
COC(=O)N1Cc2ccnnc2CC1c1ccccc1Br (configuration not stated) | 1.18%
COc1ccc(NS(=O)(=O)c2ccc(C(=O)Nc3c(C)n(C)n(-c4ccccc4)c3=O)cc2)cc1 | -0.08%
Fc1cccc2ncnc(OCc3ccccc3)c12 | -3.41%
COc1cc(C(=O)Nn2c(O)c(C3=c4ccccc4=NC3=O)sc2=S)ccc1O | 19.3% (active)
COc1cc(C(=O)Nn2c(CC(C)C)nc3ccccc3c2=O)cc(OC)c1OC | -0.49%
Cc1ccc(F)cc1NC(=O)Cc1nn(C)c(=O)c2ccccc12 | 41.5% (active)
CCc1ccc(-c2nc(SCC(=O)NC3CCCC3)n[nH]2)cc1 | 24.9% (active)
COc1ccc(NS(=O)(=O)c2ccc(NC(=O)c3ccc(N(C)S(C)(=O)=O)cc3)cc2)cc1 | 82.7% (active)
Cn1c(N)c(C(=O)COC(=O)COc2ccc(Cl)cc2)c(=O)n(C)c1=O | -5.52%
O=C(NCc1ccccc1)[C@H]1CCCN1C(=O)[C@@H]1CCCN1C(=O)c1ccc(Cl)cc1Cl | -7.72%
Nc1nonc1-n1nnc(C(=O)N/N=C/c2cc(Br)ccc2O)c1CSC1=NCCS1 | 76.9% (active)
C[C@H]1[C@H](c2ccccc2)Oc2cc(Br)ccc2S(=O)(=O)N1Cc1cccc(F)c1 | -2.05%
C[C@H](O)[C@@H]1C(=O)N2CCc3c([nH]c4c(-c5ccc6c(c5)OCO6)cccc34)[C@@H]2C[C@@H]1N(C)C(=O)c1ccco1 | -7.36%
CCCCCCCCn1c2c(c(=N)c3c1CCC3)CCCC2 | 30.2% (active)
Cc1cc(C)c(C#N)c(SCc2ccc3c(c2)OCO3)n1 | -0.74%
OC[C@@H]1CN(Cc2ccc(F)cc2)C[C@H](n2cnc3c(NC4CCCC4)ncnc32)O1 | -2.96%

SMILES | inhibition
CC(C)(C)C(c1nc2ccccc2[nH]1)n1c(Cc2csc3ccccc23)nc2ccccc21 (configuration not stated) | -6.57%
CCCCNC(=O)c1ccccc1NC(=O)C1=C(C)OCCS1 | 103% (active)
COC(=O)C1=C(C)N(Cc2ccccc2C(F)(F)F)C(=NCc2ccc(C(F)(F)F)cc2)NC1c1ccc(F)cc1 (configuration not stated) | -4.63%
CC(C)[C@H]1COCCS(=O)(=O)N1Cc1ccccc1-c1cccc2c1sc1ccccc12 | -3.29%
O=c1[nH]c(-c2ccccc2)cn1C1CCN(Cc2ccc(-c3nc4ccc(F)cc4nc3-c3ccccc3)cc2)CC1 | -7.59%
CSc1nccc(NC(=O)c2ccc(C(C)(C)C)cc2)n1 | 104% (active)
CC(C)[C@@H](C)/C=C/[C@@H](C)[C@H]1CC[C@@H]2[C@]1(C)CCC1[C@]23C=C[C@]2(C[C@@H](O)CC[C@]12C)N(c1ccc([N+](=O)[O-])cn1)O3 (some centres not stated) | 2.02%
O=C(C(=O)N1CCC(CNS(=O)(=O)Cc2ccccc2)CC1)c1cc2ccccc2o1 | -6.6%
O=C(N[C@H](C(=O)N1CCC[C@H]1C(=O)NCCc1ccccc1Cl)c1ccccc1)c1ccccc1 | -7.99%
COc1ccc(/C=C/C(=O)OCC(=O)N2CCN(S(=O)(=O)c3ccc(C)cc3C)CC2)cc1OC | -2.95%
O=C(NCC(=O)N(CC1CCCO1)C(C(=O)NC1CCCCC1)c1ccccc1)c1ccco1 (configuration not stated) | -3.5%
CC(=O)OCCC(C)C | -6.17%
Cn1nccc1C(=O)NC1CCCc2c1cnn2-c1ccc(F)cc1F (configuration not stated) | 99.2% (active)
CCc1ccc(C2=CC(=O)CC(C)(C)C2=O)cc1 | -5.55%
Cc1nc(NC(=O)C(C)(C)C)sc1[N+](=O)[O-] | -6.84%
COC(=O)c1ccccc1NC(=O)CSc1n[nH]c(-c2ccncc2)n1 | -2.72%
COCc1cc(N2CCN(C(=O)OC(C)(C)C)C[C@@H]2C)ccc1N1CCN(Cc2ccccc2)[C@H](C)C1 | -0.36%
CCCN1Cc2cccc(C(=O)NCc3ccccc3)c2C1=O | -3.84%
COc1cccc(CC(=O)N2CCN(C(=O)C(=O)c3cccc(C(F)(F)F)c3)CC2)c1 | 1.16%
CCCn1nc(C(=O)NNC(=O)CSCC(=O)Nc2cc(C)on2)c2ccccc2c1=O | 21.7% (active)
O=C(NN=Cc1ccco1)C(=O)Nc1ccc(Cl)c([N+](=O)[O-])c1 | -5.99%

— PubChem BioAssay AID651719 (The Scripps Research Institute Molecular Screening Center, 2012)
